Sampled rows, rich in hits. Any-hit rate of the full collection: about 2.6%.
ABCB6 inh MLPCN – inhibitors of human ABC transporter ABCB6; Q9NP58; K562-ABCB6 porphyrin accumulation, flow cytometry, 1 h; hits give low values; fluorescence ratio to DMSO, % at 10 µM; 0.19% of 360,000 active;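 active = fluorescence ratio to DMSO below 75%, the collection mean minus 3 SD; inconclusive = too few cells collected in the well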;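 note: signal is porphyrin accumulated inside mitochondria; 100% equals median channel fluorescence of DMSO control wells; lower ratio means ABCB6 inhibition with less porphyrin fluorescence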
eIF4H FP inh – inhibitors of RNA binding by human eIF4H. Q15056. eIF4H fluorescence polarization binding assay. inhibition, % at 35 µM. 0.94% of 290,000 active;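 note: calls also rest on retests at 20 µM and on dose response follow-up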
PABP FP inh – PABP-poly(A) binding inhibition | P11940 | PABP-poly(A) RNA binding, fluorescence polarization | calls only at 35 µM | 1% of 290,000 active;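 note: calls also rest on retests at 20 µM and on dose response follow-up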
PABP1 MLLE inh – inhibitors of microRNA-mediated deadenylation, human PABP1 MLLE binding. P11940. GST-MLLE / FITC-PAM2 fluorescence polarization. 0.36% of 360,000 active. inhibition, % at 20 µM; in the data active = inhibition above about 35%, passing the limit was not always enough;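 note: plate controls were DMSO wells with GST-MLLE for no effect and wells lacking GST-MLLE protein for full effect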
PHOSPHO1 block – PHOSPHO1 (human) inhibition. Q8TCT1. recombinant PHOSPHO1, absorbance phosphatase assay. inhibition, % at 13.3 µM. 1.1% of 290,000 active; in the data active = inhibition above about 60%
Target sequence (Q8TCT1 whole entry, looked up): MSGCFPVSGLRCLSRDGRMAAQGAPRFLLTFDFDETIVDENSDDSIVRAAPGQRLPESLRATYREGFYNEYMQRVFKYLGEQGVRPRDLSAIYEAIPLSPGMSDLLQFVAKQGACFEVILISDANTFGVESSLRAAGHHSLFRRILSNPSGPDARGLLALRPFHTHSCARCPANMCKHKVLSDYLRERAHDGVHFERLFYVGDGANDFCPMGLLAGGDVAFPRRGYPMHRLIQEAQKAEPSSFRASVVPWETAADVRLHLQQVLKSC
AI-2 QS modul – modulates the Vibrio harveyi AI-2 quorum sensing system | Vibrio harveyi JMH597 AI-2 luminescence/OD600 ratio, 9 h; hits give low values; strain lacks LuxN and CqsS sensors; 0 = neutral-control median | activity change, % at 7.5 µM | 0.4% of 300,000 active; in the data active = activity change below about -75%, passing the limit was not always enough; inconclusive = no clear call, values can overlap the other calls;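 note: luminescence divided by OD600 gain over 9 h not by final OD600 alone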
Starred values were filed as active, the others as inactive; i = inactive; ? = inconclusive; nt = no result given; + = active, no number. Unless noted, the rule behind the calls is not given here.

SMILES	ABCB6 inh MLPCN	eIF4H FP inh	PABP FP inh	PABP1 MLLE inh	PHOSPHO1 block	AI-2 QS modul
CC(CSC(=O)c1ccccc1)C(=O)N1c2ccccc2CC1C(=O)O (centres undefined)	99.0	nt	nt	9.7	nt	nt
CC(=O)NCCN=C(C)c1sc2ccccc2c1O	99.0	0.4	i	35.2*	5.7	4.7
Cc1ccc(S(=O)(=O)N(C)C)cc1-n1c(SCC(=O)N(C)C)nc2ccccc2c1=O	98.0	52.1*	+	-13.2	-5.9	-4.1
COc1cc(/C=C(\C#N)C(=O)NCC2CCCO2)ccc1O (centres undefined)	100.0	+	+	-18.9	-22.0	0.7
Cn1c(CSCc2ccc(Cl)cc2)nnc1SCC(=O)Nc1nccs1	98.0	9.1	i	0.2	-17.4	16.0
OC(c1ccccc1)(c1nc(-c2cc3ccccc3o2)cs1)C(F)(F)F (centres undefined)	102.0	nt	nt	1.8	nt	nt
Cc1ccc(NC(=O)CN2C(=O)N/C(=C\c3cccn3-c3cccc(C(=O)O)c3)C2=O)cc1	96.0	99.0*	+	2.3	-26.7	16.3
c1csc(-c2nn3c(C4COc5ccccc5O4)nnc3s2)c1 (centres undefined)	97.0	-2.2	i	22.3	69.3*	6.8
CCCNC(=O)c1cc(C2CCCCN2C(=O)c2cc(OC)c(C)c(OC)c2)on1 (centres undefined)	96.0	nt	nt	6.5	nt	nt
O=C(Nc1nc2c(Cl)ccc(Cl)c2s1)C1CC1	101.0	1.4	i	13.5	4.7	-4.2
O=C(O)c1cc(S(=O)(=O)O)cc(Nc2c3ccccc3nc3ccccc23)c1O	100.0	98.4*	+	6.8	27.3	14.3
COc1ccccc1CCN=C(N)NS(=O)(=O)c1ccccc1F	104.0	-6.4	i	-5.0	65.8*	2.2
Cc1cc(C(=O)OCC(=O)Nc2c(F)cccc2F)c(C)n1-c1ccccc1	100.0	7.6	i	-2.2	64.3*	24.4
CC1(C(=O)NS(=O)(=O)c2cccc(F)c2)CCN1C(=O)CCc1ccc(Cl)cc1Cl (centres undefined)	97.0	nt	nt	4.0	nt	nt
O=C(O)CN1C(=O)/C(=C\c2ccccc2OCc2ccc(Cl)cc2)SC1=S	103.0	3.8	i	23.2	15.6	49.1
COC(=O)[C@]12CCCCC=C1N(Cc1cccc3ccccc13)C(=O)[C@H](CC(=O)NCc1cccs1)C2	96.0	nt	nt	nt	nt	nt
O=C1Cc2cccc(=O)c(O)c2C(=O)O1	96.0	nt	nt	9.3	nt	nt
O=C(Cc1c(F)cccc1Cl)c1ccc(O)cc1O	96.0	63.1	+	17.1	23.5	-21.3
COc1ccc2c(c1)c(C(O)CN1CCN(Cc3ccc4c(c3)OCO4)CC1)c(C)n2C (centres undefined)	125.0	9.8	i	-0.1	16.8	61.2
COCc1cc(C)nc(N2CCN(Cc3ccccc3)CC2)c1C#N	91.0	3.9	i	-134.7	78.3*	14.6
CCS(=O)(=O)c1ncc(Cl)c(C(=O)Nc2ccc(S(=O)(=O)N3CCCC(C)C3)cc2)n1 (centres undefined)	29.0*	-0.5	i	3.0	14.4	13.6
Oc1ccc(/C=N/NC(=S)Nc2cccnc2)cc1	131.0	-4.8	i	38.3*	10.0	8.0
O=C(NC(=S)Nc1ccc2c(c1)OCCO2)c1ccccc1	95.0	0.2	i	38.3*	-6.8	57.1
O=C(CC(=O)c1ccccc1)c1ccccc1	99.0	nt	nt	8.6	nt	nt
CC1(C(=O)NS(=O)(=O)c2ccc3c(c2)CCO3)CCN1C(=O)COc1ccc(Cl)cc1 (centres undefined)	75.0	nt	nt	-30.2	nt	nt
SMILES	ABCB6 inh MLPCN	eIF4H FP inh	PABP FP inh	PABP1 MLLE inh	PHOSPHO1 block	AI-2 QS modul
CCCCN(C)C(=O)c1sc(=O)n(Cc2ccccc2C#N)c1C	100.0	nt	nt	5.7	nt	nt
CC1=CC(C)(C)[N+](C)(C)c2ccc(C)cc21	107.0	1.1	+	-110.7	37.0	8.0
Clc1ccc(-c2cn3nc4c(nc3n2)CCCC4)cc1	105.0	23.4	i	98.1	88.2*	11.0
CSc1ccccc1NC(=S)Nc1ccc(S(N)(=O)=O)cc1	99.0	4.1	i	36.3*	-12.6	8.0
Cc1onc(-c2c(F)cccc2Cl)c1C(=O)NC(=S)NC1CCS(=O)(=O)C1 (centres undefined)	100.0	-8.5	i	46.8*	4.2	-0.6
COc1ccc(CCNC(=O)c2ccc(Br)o2)cc1Br	94.0	nt	nt	nt	nt	nt
O=C(c1ccc(CS(=O)c2ccccc2Cl)o1)N1CCN(C2CCCCC2)CC1 (centres undefined)	108.0	nt	nt	5.8	nt	nt
O=C(NCCO)c1ccc(Cl)c(Cl)c1	91.0	1.0	i	10.3	6.4	16.3
O=C(Cn1cnc([N+](=O)[O-])n1)N/N=C/c1cc(Cl)ccc1O	95.0	-0.7	i	3.9	0.3	-84.1*
Oc1ccc(NCc2cccc(OCc3ccc(F)cc3)c2)cc1	95.0	33.2	i	-8.6	18.3	-1.0
COCCCN(C(=O)c1cc(-c2ccco2)nc2ccccc12)c1c(N)n(Cc2ccccc2)c(=O)[nH]c1=O	99.0	nt	nt	6.8	nt	11.7
O=C1c2ccccc2C(c2nc3ccccc3[nH]2)N1c1ccccn1 (centres undefined)	97.0	nt	nt	20.6	nt	nt
COc1ccc(CCNC(=O)C/C(C)=N/NC(=O)C2CCCCC2)cc1OC	98.0	0.6	i	4.4	5.7	1.1
CCC(c1nnnn1Cc1ccc(F)cc1)N(CCCO)Cc1cc2cc3c(cc2[nH]c1=O)OCO3 (centres undefined)	100.0	9.7	i	45.3*	16.7	23.5
N#Cc1nc(-c2ccccc2Cl)oc1NCc1ccco1	97.0	10.7	i	-0.8	7.1	-80.3*
CCCCNC(=O)C1(C)CCCCN1C(=O)c1ccc2ccccc2n1 (centres undefined)	99.0	nt	nt	8.2	nt	nt
Nc1c(-c2ccccc2)sc2ccc3ccccc3[n+]12	99.0	-18.2	i	38.9*	-36.2	15.3
COc1ccc(C(=O)c2coc3c2C(=O)C(=O)c2ccccc2-3)cc1	98.0	7.7	i	3.5	19.7	-91.6*
Cc1noc(C)c1S(=O)(=O)NC(=O)C1(C)CCN1C(=O)CC(c1ccccc1)c1ccccc1 (centres undefined)	97.0	nt	nt	5.7	nt	nt
CCOc1ccc(/C=N/OCC(=O)Nc2ccc(OCc3ccccc3)cc2)cc1OC	100.0	-7.2	i	-41.6	12.3	8.1
CCCS(=O)(=O)NC(=O)C1(C)CCCN(C(=O)c2cncc(Br)c2)C1 (centres undefined)	97.0	nt	nt	13.7	nt	nt
CCCCNC1=CC(=O)C(=O)c2ccccc21	101.0	5.1	i	4.8	60.2*	14.3
Clc1cccc(Nc2ncnc3ccc(Br)cc23)c1	98.0	2.1	i	-11.6	62.0*	-7.8

Screening results: PubChem, several laboratories
